We go through 53 molecules from ChEMBL document CHEMBL4513216, “Probing the Open Global Health Chemical Diversity Library for Multistage-Active Starting Points for Next-Generation Antimalarials” (ACS Infect Dis, 2020).

Each structure is given as a SMILES string. Hit rate of the full screen: of about 69,000 compounds, about 8,600 (12%) showed an effect of 50% or more. The list comes from a sample in which strong results are over-represented; it also holds similar structures and randomly drawn compounds.

The experiment deals with Plasmodium berghei. Description: Screen against P. berghei liver stage (PbLuc), transformed with Luciferase, at 10uM. The following applies: tested at 10 uM. The class given is functional, HepG2.
`CN1CCOCC2(CCCN(C(=O)c3cn(C)cn3)C2)C1` (stereo not drawn): the INHIBITION was -57.7%. In the case of `c1cc(CNCc2ccnc(N3CCOCC3)c2)c2c(c1)OCO2`, the INHIBITION amounted to -35.2%. Next, `Cc1cc(F)ccc1N1CCC(N2C[C@@H](CN(C)C)[C@@H](CO)C2)CC1`: 38%; `Cc1ccc(NCc2cccc3cn[nH]c23)cc1OC1CCOC1` (stereo not drawn): -16.8%. In the case of `Cc1nc(N)nc(C)c1Cc1nc(C2CC2)n[nH]1`, the INHIBITION was found to be 32.3%. Next, `Cc1n[nH]c(C)c1CNC(=O)N(Cc1ccccc1)CC(C)(C)O`: 68%; `CCN(CCn1cccn1)Cc1nc(-c2cc(F)ccc2F)oc1C`: 26.1%; `CCC(CC)(CNC(=O)OC(C)(C)C)NC(=O)C1CCOCC1`: -50.8%. Consider `COCC(=O)NCc1cc(=O)n2c(n1)CN(Cc1ccncc1)CCC2`, for which the INHIBITION came to 22.2%. As for `COc1ccccc1CC1CCCN(CC(=O)NC2CC2)C1` (stereo not drawn), the INHIBITION is -25.9%. For the molecule `CC(C)c1ccc(OCCC(=O)N2CCCN(C(N)=O)CC2)cc1`, the INHIBITION amounted to -4%. Next, `CCN(CC)c1ncc(CNCC2CCCn3ccnc32)s1` (stereo not drawn): 30.8%; `O=C(c1ccccc1F)N1CC2(CCNCC2)c2cc(Cl)ccc21`: -27%.

In the case of `COc1ccc2c(C)c(C(=O)NC3CCOCC3)oc2c1`, the INHIBITION was found to be -104%.

On to `Cc1ccccc1NC(=O)Nc1c[nH]c(=O)[nH]c1=O`, for which the INHIBITION is given as 35.7%. Take `CCCS(=O)(=O)N1C[C@@H]2C[C@H](C(=O)N3CCN(C)CC3)[C@H](C1)O2`: the INHIBITION is listed as 21.1%.

Consider `COCC(=O)N1CCC[C@]2(C(=O)N(C)C)CN(c3ccccn3)C[C@@H]2C1`, for which the INHIBITION worked out at -4.56%.

Regarding `Fc1cnc(N2CCCn3cnc(COc4cccnc4)c3C2)nc1`, the INHIBITION is on record as 4.68%. Take `O=C(c1cccnc1)N1CCn2nnc(COc3cccnc3)c2C1`: the INHIBITION stood at 47.8%. Regarding `O=C(COC1CCCC1)N1C[C@@H]2CN(Cc3ccoc3)CCO[C@@H]2C1`, the INHIBITION worked out at 29.8%. Next, `Cc1ncc(C(=O)NCCNC(=O)c2ccccc2)s1`: 0.411%; `Cc1cnn(CC2CN(Cc3nnc(C(C)C)o3)CCO2)c1` (stereo not drawn): 30.6%; `CN(Cc1cnn(-c2ccccc2)n1)CC1CCCN1c1cccnn1` (stereo not drawn): 58.3%.

On to `CS(=O)(=O)CCN1CCc2c(ncn2C2CC2)C1`, for which the INHIBITION is recorded as -2.43%.

As to `CCC[C@@H]1CN(Cc2ccc(C(F)(F)F)nc2)C[C@H]1C(=O)O`, the INHIBITION is 37.2%.

In the case of `Cn1nc(C(=O)N2CC(Oc3nc4c(Cl)cccc4s3)C2)ccc1=O`, the INHIBITION is recorded as 29.6%.

Take `Cc1cccn2c(=O)cc(OC(=O)c3ccccc3)nc12`: the INHIBITION is reported as -19.7%. For the molecule `CCN(CC)S(=O)(=O)c1ccc(CNC(=O)N2CCCCCC2)cc1`, the INHIBITION came out at 54.3%. In the case of `O=C([C@@H]1CCO[C@@H]2CCN(CC3CCOCC3)C[C@H]21)N1CCCC1`, the INHIBITION came out at 30.3%. Next, `CC/N=c1\nc(NCC)nc2n1C(O)(Nc1cc(C)ccc1C)CS2` (stereo not drawn): -21.3%. Next, `CC(C)(C)CN(CCC#N)C(=O)c1cccc(CN2CCCC2)c1`: -38.2%. Take `Cc1occc1C(=O)N1CCC2(CC1)CN(c1ccccn1)CCO2`: the INHIBITION is reported as 14.8%. With `Cc1ccsc1CN1CC[C@H]2OCC[C@@]2(C(=O)N2CCCO2)C1`, the INHIBITION turned out to be 37.2%.

On to `Cc1ccc(NC(C)(C)c2nnnn2-c2ccc(Cl)cc2)c(C)c1`, for which the INHIBITION came to 81.1%.

`Cc1nc(CN2CCCn3cnc(COCC4CC4)c3C2)cs1`: the INHIBITION is reported as 4.02%. With `Cc1nc(-c2cccc(C(=O)O)c2)c[nH]1` the figure was -34.8%; with `Cc1ccc2c(c1)SCC(=O)N2CC(=O)N1CCCC1c1cc(C)on1` (stereo not drawn), -1.45%; with `Cc1nc2c(c(C)c1CC(=O)NCc1cccs1)c(=O)[nH]n2C`, -0.219%. Take `Cc1cnc(CC2COCCN(C(=O)CN3CCOCC3)C2)cn1` (stereo not drawn): the INHIBITION amounted to 16.5%. With `Cc1ccc(Sc2ccc(CN3CCC4(CCCNC4=O)C3)o2)cc1` (stereo not drawn) the figure was 90.8%. Next, `O=C(NCC(=O)N1CCCCC1)c1ccoc1`: 17.3%; `COc1ncccc1CNC(=O)N(Cc1ccc(F)cc1F)C1CC1`: 48.2%. `O=S(=O)(NC1=NCN(CCc2cccs2)CN1)c1ccc(Cl)cc1`: the INHIBITION is 17%. With `Cn1cc(C(=O)N2CCOc3ccccc32)ccc1=O` the figure was 51.8%; with `COc1cc2c(cc1CN1CCc3sccc3C1C)OCCO2` (stereo not drawn), 40.6%; with `O=C1OCCN1CCN1CCCN(Cc2ccccc2F)CC1`, 15.1%. Next, `Cc1cc(C)n(C2CN(CC(=O)N(C)Cc3ccsc3)C2)n1`: 75.7%.

For the molecule `CCN(CC1CCOC1)C(=O)Nc1ccc(N2CCOCC2)nc1` (stereo not drawn), the INHIBITION came out at 36.05%. On to `CC(C)NC(=O)N1CCC2(C1)CN(c1ccsc1)C(=O)CN2C` (stereo not drawn), for which the INHIBITION is listed as 27.9%. For `Cn1cc(NC(=O)CCc2ccsc2)ccc1=O`, the INHIBITION turned out to be 59.3%.

For `CN(CCc1ccccc1)c1cnn(CC2COCCO2)c(=O)c1` (stereo not drawn), the INHIBITION came out at -42.8%. As to `Cc1cc(NCc2cc(C)oc2C(F)(F)F)n2nc(C)cc2n1`, the INHIBITION is given as 79.2%. On to `CCn1ccnc1CN1CCC(CNC(=O)c2ccc(C)nc2)C1` (stereo not drawn), for which the INHIBITION is listed as 26.8%.
